GAA inh: inhibitors of human lysosomal alpha-glucosidase; P10253; Potency, µM (doses to about 76.9 µM), actives largely listed as inhibitors; hit rate 0.005% among 200,000; purified human GAA, 4-MU-alpha-glucoside fluorescence
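Enzyme (4 nM final) mixed with compound (up to 77 uM), then 4-MU-alpha-D-pyranoside (400 uM final) added; 20 min at room temperature, pH 5.0. Reaction stopped at pH 10, fluorescence read, AC50 derived by Hill fit.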
GLA inh pH 4.5: alpha-galactosidase A (human) inhibition, pH 4.5; P06280; purified enzyme, 4-MU-alpha-Gal fluorescence, pH 4.5; activity change, negative = inhibition, % at 105 µM; 230,000 tested, under 10 active
GAA glycogen mod: inhibitors or activators of human alpha-glucosidase glycogen cleavage | recombinant GAA, glycogen substrate, Amplex Red glucose oxidase fluorescence | P10253 | Potency, µM (titrated, usually from 76.4 µM), actives largely listed as inhibitors | hit rate 0.38% among 300,000;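 further: the screen sought inhibitors and activators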
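Recombinant human alpha-glucosidase (4 nM final) hydrolysed bovine liver glycogen (30 ug) for 40 min at 37 C in pH 5.0 citrate/phosphate with 0.01% Tween-20. Released glucose detected by glucose oxidase/Amplex Red, Ex 573/Em 610 nm. Compounds up to 77 uM; AC50 from Hill fits.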
aGal spleen mod: alpha-galactosidase A (human) modulation | hit rate 0.008% among 240,000 | Potency, µM (top dose mostly 80 µM), usual class: inhibitors | human spleen homogenate, 4MU-alpha-Gal fluorescence, 40 min
Target sequence (P06280 32-429 limits assumed): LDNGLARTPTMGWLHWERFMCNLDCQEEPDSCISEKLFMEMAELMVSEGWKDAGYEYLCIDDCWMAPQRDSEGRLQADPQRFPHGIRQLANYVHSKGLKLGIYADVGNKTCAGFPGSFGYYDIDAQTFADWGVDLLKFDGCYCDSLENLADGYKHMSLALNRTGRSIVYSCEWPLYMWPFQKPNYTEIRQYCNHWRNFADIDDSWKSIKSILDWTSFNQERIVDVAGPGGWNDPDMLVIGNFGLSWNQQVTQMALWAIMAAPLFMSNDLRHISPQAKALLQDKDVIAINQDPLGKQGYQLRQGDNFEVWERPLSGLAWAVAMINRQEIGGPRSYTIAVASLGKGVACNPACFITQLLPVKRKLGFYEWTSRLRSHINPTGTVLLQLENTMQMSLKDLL
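Human spleen homogenate (1 ug) was the enzyme source, with 4-methylumbelliferyl-alpha-D-galactopyranoside (1 mM final) in pH 5.0 citrate buffer with 0.01% Tween-20. Compounds were titrated; after 40 min at 37C, NaOH/glycine stop, 4-MU fluorescence read; AC50 from Hill fits.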
N370S GC: inhibitors or activators of N370S glucocerebrosidase for Gaucher disease | P04062 | N370S GC spleen homogenate, 4MU-glucoside fluorescence | hit rate 0.092% among 330,000 | Potency, µM (series often up to 59.4 µM), hits mostly inhibitors | AID 2101
GAA spleen mod: inhibits or activates alpha-glucosidase in human spleen homogenate; Potency, µM (series often up to 79.9 µM), hits mostly inhibitors; P10253; hit rate 0.006% among 240,000; human spleen homogenate, 4-MU-alpha-glucoside fluorescence; AID 2112
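Human spleen homogenate (1 ug) with 4-methylumbelliferyl-alpha-D-glucopyranoside (1 mM final) in 50 mM citrate/phosphate pH 5.0, 0.01% Tween-20; 40 min at 37 C. Stopped at pH 10; 4-MU fluorescence Ex 365/Em 440 nm; AC50 by Hill fit.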
Hits are given with their value; i = inactive; ? = inconclusive; nt = no result shown; ! = a repeat was not active; [ ] = dose if it differs, or a comment. This is a sample that favours compounds with a hit; in the whole collection about 0.43% have one here. The call rests on the fitted dose curve; in most records, active means well fitted curve in the direction sought with a large enough effect; inconclusive means small, poorly fitted or top-dose-only effect, or another doubt; inactive means no such curve, though single readings can be large; an effect the other way counts as inactive or inconclusive.

SMILES	GAA inh	GLA inh pH 4.5	GAA glycogen mod	aGal spleen mod	N370S GC	GAA spleen mod
C#CCOCCOCCOCCNc1nc(N2CCN(C(=O)CCCCCCCCCCNC(=O)[C@@H](CCC(=O)O)n3cc(CCCCCN)nn3)CC2)nc(N2CCN(C(=O)CCCCCCCCCCNC(=O)[C@H](CO)n3cc(CCCCCN)nn3)CC2)n1	nt	nt	nt	nt	i	nt
O=C(Nc1cc(S(=O)(=O)N2CCOCC2)ccc1N1CCOCC1)c1cc(=O)[nH]c2ccccc12	?	i	28µM	i	i	i
Cc1nc(NS(=O)(=O)c2ccccc2)sc1NC(=O)OC(C)C	i	i	28µM	i	i	i
Cc1ccc(N/C=C2/Sc3ccccc3NC2=O)cc1	i	i	?	i	i	i
O=C(NN=C1C2CC3CC(C2)CC1C3)c1cc(Cl)ccc1O	i	i	13µM	i	i	i
CC(C)OCCCNc1nc(-c2ccccc2)nc2ccccc12	nt	nt	i	nt	1.8µM	nt
CC1(C(=O)O)Sc2[nH]c(=O)sc2C2c3ccccc3OC(=O)C21 (configuration not stated)	i	i	25µM	i	i	i
C#CCOCCOCCOCCNc1nc(N2CCOCC2)nc(N2CCN(C(=O)CCCCCCCCCCNC(=O)[C@@H]([C@H](C)CC)n3cc(CCCCCN)nn3)CC2)n1	nt	nt	nt	nt	i	nt
Cc1cc(C)c2ccc3c(C)c(C)nc3c2[nH]1	?	i	i	i	7.1µM	nt
C(=Nc1cccc2c(N=Cc3ccco3)cccc12)c1ccco1	i	i	14µM	i	i	i
Cc1cccnc1Nc1nc(-c2ccc(O)c(O)c2)cs1	?	i	7.1µM	i	i	i
Cc1ccc(S(=O)(=O)Nc2nc(C)c(NC(=O)OCCCl)s2)cc1	i	i	22µM	i	i	i
CCOC(=O)c1c(C)[nH]c(NC(=O)Nc2c(C)n(C)n(-c3ccccc3)c2=O)c1C	i	i	32µM	i	i	i
Cc1c(NC2=C(Cl)C(=O)N(c3ccccc3)C2=O)c(=O)n(-c2ccccc2)n1C	i	i	10µM	i	i	i
Cc1ccc(CNc2nc(-c3cccs3)nc3ccccc23)cc1	i	i	i	i	14µM	i
Cc1nc(C)c(-c2ccc(SCC(=O)Nc3cccc(Cl)c3)nn2)s1	nt	nt	nt	nt	i	nt
CC(NC(=O)C1CCN(S(=O)(=O)Cc2ccccc2)CC1)c1ccccc1 (configuration not stated)	nt	nt	i	nt	nt	nt
COc1ccc(C(=O)OCC(=O)N2CCC(C)CC2)cc1S(=O)(=O)N1CCOCC1	nt	nt	nt	nt	i	nt
Oc1ccc(-c2csc(-c3cccnc3)n2)cc1O	nt	i	7.1µM	i	i	i
CCN1CCCc2cc(CN(CCN3CCOCC3)C(=S)Nc3ccc(OC)c(OC)c3)ccc21	i	i	?	i	i	i
CCc1ccc(NC(=O)N(CCN2CCOCC2)Cc2ccc3c(c2)CCCN3CC)cc1	i	i	11µM	i	i	i
O=C1CC(Nc2ccccc2)C(=O)N1c1ccc(N2CCOCC2)cc1 (configuration not stated)	i	i	i	i	i	i
CCCCN1C(=O)c2ccc(C(=O)Nc3cccnc3)cc2C1=O	i	i	i	i	i	i
COc1cccc(C(=O)/C=C/Nc2cc(C)ccc2O)c1	i	i	28µM	i	i	i
O=C(NCc1cccs1)Nc1cccs1	i	i	4µM	i	i	i
SMILES	GAA inh	GLA inh pH 4.5	GAA glycogen mod	aGal spleen mod	N370S GC	GAA spleen mod
COc1ccc(NC(=S)NNc2ccc(S(=O)(=O)Nc3ccccc3C(=O)O)cc2[N+](=O)[O-])cc1	nt	i	25µM	i	i	i
c1ccc(CNc2nc(-c3cccs3)nc3ccccc23)nc1	i	i	i	i	i	i
C#CCOCCOCCOCCNc1nc(N2CCN(C(=O)CCCCCCCCCCNC(=O)Cn3cc(CCCCCN)nn3)CC2)nc(N2CCN(C(=O)CCCCCCCCCCNC(=O)[C@H]([C@@H](C)CC)n3cc(CCCCN=C(N)N)nn3)CC2)n1	nt	nt	nt	nt	18µM	nt
N#C/C(=C/c1ccc(F)cc1)S(=O)(=O)c1ccccc1	nt	i	i	i	i	i
Oc1ccc(-c2csc(Nc3ncccn3)n2)cc1O	i	i	7µM	i	i	i
COc1ccccc1CNc1n[nH]c(NCc2ccccc2OC)n1	i	i	25µM	i	i	i
CCOC(=O)N1CCC(NC(=O)c2ccc(CS(=O)(=O)c3ccc(OC)cc3)o2)CC1	i	i	i	i	i	i
Oc1ccc(-c2csc(-c3ccccc3)n2)cc1O	i	i	11µM	i	i	i
Cc1ccc(/C(O)=C2\C(=O)C(=O)N(C)C2c2ccccc2[N+](=O)[O-])cc1 (configuration not stated)	nt	nt	i	nt	i	nt
CC(C)CC1Nc2ccc(C(=O)NCCCN3CCCCC3C)cc2NC1=O (configuration not stated)	nt	nt	13µM	nt	i	nt
COCCCNC(=S)NNC(=S)Nc1ccc(OC)cc1	nt	i	4.5µM	i	i	i
O=C(O)/C=C/C(=O)Nc1ccc(O)cc1	i	i	32µM	i	?	i
Cc1cccc(NC(=S)N(CCCN2CCOCC2)Cc2ccccn2)c1	i	i	i	i	?	i
COc1cc(C2C(C#N)=C(N)Oc3n[nH]c(-c4cccs4)c32)cc(OC)c1O (configuration not stated)	nt	i	18µM	i	i	i
Cn1ncc(N)c1C(=O)Nc1cccc(C(F)(F)F)c1	i	i	i	i	i	i
COc1ccc(Cl)cc1NC(=S)N(CCCN1CCOCC1)Cc1cn(C)c2ccccc12	i	i	i	i	6.3µM	i
COc1cc(/C=C2/NC(=O)N(Cc3ccccc3F)C2=O)cc(OC)c1O	?	?	?	?	i	i
COC(=O)Nc1ccc(S(=O)(=O)Nc2ccc(O)cc2)cc1	i	i	32µM	i	i	i
COc1ccc(N2CCN(Cc3nc(N)nc(Nc4ccccc4OC)n3)CC2)cc1	i	i	40µM	i	i	i
COc1ccc(OC)c(S(=O)(=O)Nc2ccc(O)c3ccccc23)c1	i	i	14µM	i	i	i
CCN(CCN(C)C)C(=O)C1CCN(S(=O)(=O)c2c(C)noc2/C=C/c2ccccc2F)CC1	nt	nt	i	nt	7.1µM	nt
Cc1ccccc1CNC(=O)Nc1cccs1	i	i	?	i	i	i
Oc1ccc(N2CCN(C(c3ccncc3)c3nnnn3C3CCCC3)CC2)cc1 (configuration not stated)	i	i	12µM	i	i	i
CN1CCN(C2Cc3ccccc3Sc3ccc(Cl)cc32)CC1 (configuration not stated)	nt	i	nt	i	?	i
CCOc1ccc(N(CC(=O)NCc2ccccc2Cl)S(=O)(=O)c2c(C)[nH]c(=O)[nH]c2=O)cc1	nt	nt	i	nt	4µM	nt
SMILES	GAA inh	GLA inh pH 4.5	GAA glycogen mod	aGal spleen mod	N370S GC	GAA spleen mod
O=C(O)COc1ccc(/C=N/n2c(COc3ccccc3)nc3ccccc3c2=O)cc1	i	i	i	i	i	i
C=CCn1c(-c2csc(-c3ccccc3)n2)n[nH]c1=S	i	i	i	i	i	i
NC(=O)C(=CNc1nc(-c2ccc(Cl)c(Cl)c2)cs1)C(N)=O	nt	i	7.1µM	i	i	i
COc1cccc2sc(NNC(=O)C3COc4ccccc4O3)nc12 (configuration not stated)	i	i	i	i	i	i
CCn1c(CN2CCOCC2)nnc1SCC(=O)Nc1ccccc1Cl	nt	nt	i	nt	i	nt
COc1cc(CN2CCN(C(=O)CC(C)C)CC2)cc(OC)c1O	i	i	40µM	i	i	i
COc1ccc(N(CC(=O)NCc2ccc(C)cc2)S(=O)(=O)c2c(C)[nH]c(=O)[nH]c2=O)cc1	nt	nt	i	nt	8.9µM	nt
